Hit rate of the full screen: of about 300,000 compounds, about 37,000 (12%) were called active. For the sample, actives were picked, then their nearest neighbours and some compounds at random. A number with no mark means an inactive call. Cut-off read from the data, not from the text of the source: active = max response mostly above about 13% (no sharp cut-off); inactive = mostly below about 14%.

This test can be described thus: Cycloheximide Counterscreen for Small Molecule Inhibitors of Shiga Toxin. Note: read at 38.3 µM for the half of the compounds with a filed dose; 0% is about no effect. The note with it: cell reporter, cycloheximide protein synthesis inhibition counterscreen; hits give high values.
Consider `CCOc1ccc2nc(NCCNC(=O)C(C)(C)C)c(C)cc2c1`, for which the max response is 3.67%.

Regarding `Cc1cc(C(=O)NCCCc2ccccc2)no1`, the max response is 13.1% (active).

In the case of `CSc1nc(-c2ccco2)nn1C(=O)CCc1ccccc1`, the max response is -3.44%.

With `N=C1/C(=C/c2cccn2-c2cccc([N+](=O)[O-])c2)C(=O)N=C2SC=CN12`, the max response was -2.19%.

On to `OC(CNC1CCCC1)COc1ccc(F)cc1` (stereo unspecified), for which the max response was -1.08%.

Regarding `CCOc1cc(/C=C2\SC(N3CCCCC3)=NC2=O)ccc1O`, the max response was 36.3% (active).

In the case of `CCOc1cc(C(=S)N2CCOCC2)ccc1O`, the max response is -1.42%.

On to `CC(=O)NS(=O)(=O)c1ccc(N/C(N)=N/c2nc(C)cc(C)n2)cc1`, for which the max response was -0.472%.

With `Cc1ccc(S(=O)(=O)c2c(COC(=O)c3cccc(Cl)c3)c(-c3ccccc3)nn2C)cc1`, the max response is -6.17%.

Consider `O=C(NCC1COc2ccccc2O1)C1(c2ccccc2)CCCC1` (stereo unspecified), for which the max response is -2.77%.

`O=C(CSc1ncccn1)N1CCCC1`: the max response is -5.34%.

For `Cc1c(C)c2c(OCC(=O)N[C@@H](C(=O)O)c3ccccc3)cc3c(c2oc1=O)CCC(C)(C)O3`, the max response was 0.453%.

As to `CC(=O)c1ccc(S(=O)(=O)N2CCC(Oc3ccc(-n4cnnn4)cc3)CC2)cc1`, the max response is -8.92%.

In the case of `Nc1ccc(N=Nc2ccccc2Cl)c(N)n1`, the max response was 25.9% (active).

As for `O=C(Nc1ccc(N2CCOCC2)nc1)c1c(F)cccc1F`, the max response was 47.6% (active).

On to `CCCn1c(C(O)c2cc(OC)ccc2OC)nc2ccccc21` (stereo unspecified), for which the max response is -2.36%.

As to `C=CCn1c(C2CC(=O)N(c3ccc(C)cc3)C2)nc2ccccc21` (stereo unspecified), the max response is -5.17%.

On to `N#Cc1c(-c2ccccc2)c(-c2ccccc2)n[nH]c1=O`, for which the max response is 0.547%.

`CCCn1c(C(O)c2ccc(OCC)cc2)nc2ccccc21` (stereo unspecified): the max response was -3.7%.

`Cn1c(Nc2cccc(Cl)c2)nc2ccccc21`: the max response is 33.5% (active).

As to `O=C(CCS(=O)(=O)c1ccccc1)Nc1nc2c(s1)CCCC2`, the max response is 5.94%.

On to `COC(=O)[C@H](Cc1ccccc1)NC(=O)N1CC(C)OC(C)C1` (stereo partly specified), for which the max response was 0.915%.

Take `O=c1c2c3c(sc2n(CCN2CCCC2)c(=O)n1Cc1ccccc1)CCCCC3`: the max response was -3.62%.

Consider `COc1ccc(NC(=O)C(Br)C(C)C)cc1` (stereo unspecified), for which the max response was 10.3%.

For the molecule `CCc1c(C)sc(NC(=O)c2ccc(Br)o2)c1C(=O)OC`, the max response is 5.7%.

Consider `O=C(Nc1cccc([N+](=O)[O-])c1)Nc1ccc(Cl)cn1`, for which the max response was -1.76%.

Turning to `Cc1ccccc1OCC(=O)Nc1nc(C)c(C(=O)N(C)C)s1`, the max response is 7.85%.

Consider `O=C(Cc1ccccc1)Nc1cccc(C(=O)N/N=C/c2ccco2)c1`, for which the max response is 0.305%.

In the case of `COc1ccccc1N1N=C(c2cccs2)CC1c1ccccc1` (stereo unspecified), the max response was 6.34%.

Take `CC(=O)Nc1ccc(NC(=O)C(C)OC(=O)c2ccccc2C(=O)c2ccc(Cl)c([N+](=O)[O-])c2)cc1` (stereo unspecified): the max response was 8.13%.

On to `CCOC(=O)C1CCCN(CCSc2ccc(C)cc2)C1` (stereo unspecified), for which the max response is 0.771%.

Turning to `Cc1[nH]c2ccccc2c1SCC(=O)Nc1nccs1`, the max response was 29.5% (active).

Consider `COC(=O)c1sccc1NC(=S)Nc1ccc(C)cc1`, for which the max response is 25.3%.

Take `CC1CC2=C(CC1/C=N/NC(N)=S)C(C)(C)CCC2` (stereo unspecified): the max response was -1.08%.

Take `CC1CN(CCCOc2ccccc2-c2ccccc2)CC(C)O1` (stereo unspecified): the max response was -3.01%.

Regarding `C=CCNC(=O)c1cc(-c2ccccc2O)on1`, the max response is 59.8% (active).

Consider `O=C(COCc1cc(-c2ccc3c(c2)OCO3)on1)N1CCN(c2cccc(Cl)c2)CC1`, for which the max response is -2.82%.

Take `C=CCN(C(=O)Nc1ccc2oc(C)nc2c1)c1ccccc1`: the max response is 44.6% (active).

With `COCCNC(=O)c1ccc2nc(Cc3ccc(OC)c(OC)c3)oc2c1`, the max response is 32% (active).

As to `CCOc1cc(C(C(=O)NCC2CCCO2)N(C(=O)Cn2nnc3ccccc32)c2cccc(OC)c2)ccc1O` (stereo unspecified), the max response was -2.76%.

Turning to `COc1ccccc1N1CCN(/N=C/c2ccc(O)cc2O)CC1`, the max response is 20% (active).

With `CCCC(=O)Nc1nc2ccc(NC(=O)c3cccnc3)cc2s1`, the max response was 9.53%.

For the molecule `COc1cc(/C=N/NC(=O)c2ccc(N3CCCC3=O)cc2)ccc1O`, the max response is 36% (active).

Consider `Cc1ccsc1C1C(C#N)=C(N)OC2=C1C(=O)CC(C)C2` (stereo unspecified), for which the max response was -3.34%.

Take `O=C(Nc1ccccc1Cl)/C(Cl)=C(\Cl)S(=O)c1ccccc1` (stereo unspecified): the max response was 14.2%.

For the molecule `COC(=O)c1ccc(C(NC(=O)OCc2ccccc2)/C(F)=C/[C@@H](C)C(=O)O)cc1` (stereo partly specified), the max response was 6.37%.

Turning to `COc1ccc(NC(=O)CC2COc3ccccc3O2)c(OC)c1` (stereo unspecified), the max response is 24.3% (active).

Turning to `CCOc1cccc(-c2nnc(SCC(=O)NC3CC3)n2C)c1`, the max response was 5.85%.

For `O=C(C1CC(=O)N(C2CCCCC2)C1)N1CCN(c2ccccc2)CC1` (stereo unspecified), the max response is -1.46%.

On to `Cc1nc2ccccc2cc1C(=O)N/N=C/c1ccc([N+](=O)[O-])cc1`, for which the max response was -1.28%.

Take `Clc1ccc(COn2c(-c3ccc(Cl)cc3Cl)nc3ncccc32)cc1`: the max response is -3.82%.

Consider `Cc1ccc(S(=O)(=O)NCC(=O)N(CC(=O)NCC2CCCO2)c2cccc(F)c2)cc1` (stereo unspecified), for which the max response was 1.36%.

Take `Cc1cc(NC(=O)COC(=O)COc2ccc(Cl)cc2C)c([N+](=O)[O-])cc1C`: the max response is -1.12%.

`CCc1ccc(CNC(=O)C2CC(=O)N(CCc3ccc(C)cc3)C2)cc1` (stereo unspecified): the max response was 0.654%.

For `COc1ccc(CNC(=O)CCN2C(=O)c3ccccc3C2=O)cc1`, the max response is -8.4%.

On to `CN(C(=O)CN1C(=O)CCSc2ccc(S(=O)(=O)N3CCCC3)cc21)c1ccccc1`, for which the max response was 1.23%.

Turning to `CC(C)CC(=O)N1CCN(Cc2cccc(Cl)c2)CC1`, the max response is -0.27%.

`COC(=O)Cc1ccc(Oc2ncc(C(F)(F)F)cc2Cl)cc1`: the max response is 10.3%.

Regarding `CC1CCCCN1CCCNc1ccc(C(CC(N)=O)NC(=O)c2ccccc2)cc1[N+](=O)[O-]` (stereo unspecified), the max response is -1.02%.

For `COc1ccc(NS(=O)(=O)c2cc(NC(=O)/C=C/c3cc(OC)c(OC)c(OC)c3)ccc2N2CCCCC2)cc1`, the max response is -2.53%.

Take `Cc1ccc(NS(=O)(=O)c2ccc(F)cc2)nc1`: the max response was -3.76%.

The values above are taken from PubChem BioAssay AID2314 (National Center for Advancing Translational Sciences (NCATS), 2010).
